From the supplement of paper PMC6555819 come the findings set out here.

In this test the test system is PPARg DBDmut:RXRa IVT, anti-PPARg (DBD mutation: PPARg1 K132A/R137A, NR concentration 270 nM, RXRa partner concentration 90 nM). Kind of test: PBM binding z-score (relative to random genomic background probes); higher = stronger binding; sequences stand for … in GC…GCGATTGACAGCGTAGAATGAAGG
The procedure, abridged: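 Custom Agilent 4×180K protein-binding microarrays carried double-stranded probes. Their 34-nt variable regions held direct-repeat seeds, single-nucleotide variants, half-site ablations and random human genomic background sequences. Arrays were incubated 1 h with ligand-free nuclear receptor dimers in PBS pH 7.4, 2% milk, 0.02% Triton X-100, 1 mM DTT, 0.2 mg/mL BSA and 0.4 mg/ml salmon testes DNA. Antibodies against each partner (one per run) detected binding, and scanned fluorescence was regression-normalized. Binding z-scores use random background probes as reference.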
In turn, GATACAGGGTCAGCTAGAGTCCAGAGTATGGAAA came in with a PBM binding z-score of 0.791.
The sequence AGGATGAGGTTAAGATCAGGGAAACAGAATACAT gave a PBM binding z-score of 0.72.
Consider CCGAGTAGGTTATGGGGCATTCGGGCAACGGTGA, for which the PBM binding z-score is -0.19.
The value for TCATAAAGGTAAACAGGTGAAAGTCCGTAAGTTA was 0.109.
In the case of ACAGACAGGGGAGTGAAGGTAACTCAGCTGGACG, the PBM binding z-score came out at 0.22.
Take CATACAGGGTCAGCTAGGCGAGAGTAGGGACGGC: the PBM binding z-score turned out to be 0.279.
Next, GCGACTGGGGCAAATCAGGTTACCATAAGGTTGG: -0.276.
The value for ACTAGCAGGCCAAGTTTGGTTCACTCAAACAAAG was 0.0208; that for CCTAGTTTGTCAAGGTCACACACGCTATAGGTAC was 1.92; that for CCTACTGGGCCAAAAGTCATTGATTCCAATGCTC was -0.0689.
The value for TCTAGTTGGGCAAAGGTCACACACTCGAAATGCG was 0.687.
Sequence TCTCGGAGGACACGAAGCTCAGAGCTTTCCAGAG showed a PBM binding z-score of -1.23.
The value for ATCTCTAGGTAACCAAGTTCAATGAATGCCGAAC was 0.675; that for ACTATTAGTTGACTTAGTGCAACCGATACGACGC was 0.85; that for CTCGACAGGTCGTGCTCAGGTGAGTATACCAAAC was -0.84.
Sequence TCTTGTAAATCAGCAGGTTAAGAAAGCTGGCCAA returned a PBM binding z-score of -0.435.
For CCGACTGGGGCAGAAAGGTTAACATACCATCCGG, the PBM binding z-score is -0.202.
For CCTACTGGGCCATTCAGAGGTCTTTGATCATATG, the PBM binding z-score was -0.147.
The value for CCTCGGAGGACCACAGGAGGTCAGAGCTGCCAGA was -0.752.
Next, ATCTCTAGGTAAAGAGAGTTCAGTGAATGCAAAT: 0.459; TCTTGGAGATCAACAGGAGGTTAAGAAAGATCGA: 0.0727; CCTCGGAGGAAAGAAGGTCAGAGCTGTCCGCTTT: -2.12.
